# Screening data deposited in PubChem by several laboratories.
# The list is not random: actives were taken first. Their share in the collection is about 2.3%.
# Mcl1 Noxa PPI: disrupts binding of human Mcl-1 to Noxa peptide; Q07820; hit rate 1.5% among 220,000; inhibition, % at 21.7 µM; TR-FRET Mcl-1/Noxa peptide binding, 2 h; AID 1022;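 active = compounds that cut the protein-peptide binding signal by more than 50% relative to plate controls in a single-dose test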;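 note: His-tagged Mcl-1 with rhodamine Noxa BH3 peptide and terbium anti-His antibody; 0% = Mcl-1 plus Noxa peptide wells and 100% = peptide-only wells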
# Target sequence (Q07820 whole entry, looked up): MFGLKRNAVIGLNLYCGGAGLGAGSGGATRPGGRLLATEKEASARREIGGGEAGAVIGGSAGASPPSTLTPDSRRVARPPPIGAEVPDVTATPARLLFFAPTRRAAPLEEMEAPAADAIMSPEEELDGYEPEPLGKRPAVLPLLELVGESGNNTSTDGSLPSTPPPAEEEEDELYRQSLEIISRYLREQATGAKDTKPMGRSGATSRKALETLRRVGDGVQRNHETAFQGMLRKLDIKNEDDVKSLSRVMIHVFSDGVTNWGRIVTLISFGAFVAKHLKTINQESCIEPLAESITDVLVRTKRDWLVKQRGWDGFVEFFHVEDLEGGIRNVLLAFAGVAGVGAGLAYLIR
# Mcl-1 Bim block: human Bim-Mcl-1 interaction inhibition; Q07820; Bead-based flow cytometry, Bim peptide-Mcl-1 binding; inhibition, % at 10 µM; hit rate 0.1% among 190,000; AID 1009; in the data active = inhibition above about 40%;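 note: 0% = no compound tracer wells and 100% = peptide blocker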
# MCL1 BIM primary: disrupts human MCL1 binding to BIM-BH3 peptide; Q07820; GST-MCL1 / FITC-Bim-BH3 fluorescence polarization; inhibition, % at 10.9 µM; hit rate 0.68% among 320,000;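 active = inhibition above the mean inhibition of all tested compounds plus 3 SD, set per campaign, cut at about 40% in these data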;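 note: 0% = DMSO wells and 100% = unlabeled Bim-BH3 peptide control; higher means more loss of mP so more displacement of Bim peptide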
# Bcl-xL primary: inhibitors of human Bcl-xL; Q07817; GST-Bcl-xL / FITC-Bim BH3 peptide fluorescence polarization; inhibition, % at 10.9 µM; hit rate 0.7% among 320,000; AID 2129;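 active = inhibition above the mean of all tested compounds plus 3 SD, cutoff set per campaign, cut at about 30% in these data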;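 note: 0% = DMSO wells and 100% = unlabeled Bim-BH3 peptide competitor; inhibitors lower millipolarization by displacing the labeled peptide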
# Target sequence (Q07817 whole entry, looked up): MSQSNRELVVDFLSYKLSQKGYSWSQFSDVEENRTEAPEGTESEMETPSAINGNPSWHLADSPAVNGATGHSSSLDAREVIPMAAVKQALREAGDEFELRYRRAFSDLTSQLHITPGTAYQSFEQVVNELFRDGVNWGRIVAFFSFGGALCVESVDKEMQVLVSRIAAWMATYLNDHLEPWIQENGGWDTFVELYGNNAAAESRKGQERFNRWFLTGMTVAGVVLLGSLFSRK
# Mcl1-Bid inh: disrupts binding of human Mcl-1 to Bid peptide; Q07820; TR-FRET Mcl-1/Bid-Dy647 peptide binding, 1536-well; inhibition, % at 21.7 µM; hit rate 0.97% among 220,000;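 active = compounds that cut the binding signal by more than half at the single screening dose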;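 note: His-tagged Mcl-1 with europium anti-His antibody binding Bid BH3 peptide; 0% = Mcl-1 plus peptide wells and 100% = peptide-only wells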
# GLD-1 TGE inh: GLD-1-TGE RNA interaction inhibition (C. elegans); Q17339; purified GLD-1 + fluorescein TGE RNA, fluorescence polarization; inhibition, % at 5.96 µM; hit rate 0.44% among 320,000;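 active = percent inhibition above a per-plate cutoff, the plate mean of test compounds plus 3 SD, cut at about 30% in these data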;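 note: 0% = DMSO wells with GLD-1 and probe and 100% = wells lacking GLD-1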
# Bcl-xL conf: Bcl-xL (human) inhibition, MCL1 counter-screen confirmation; shares compounds with MCL1 BIM primary; GST-Bcl-xL / FITC-Bim BH3 peptide FP binding; inhibition, % at 10.9 µM; hit rate 54% among 1,700;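 active = inhibition above a cutoff equal to the mean inhibition of all tested compounds plus 3 SD, cut at about 30% in these data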;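 note: 0% = DMSO wells and 100% = unlabeled Bim BH3 control peptide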
# MCL1 inh confirm: confirmation of human MCL1 and BIM-BH3 interaction inhibitors; shares compounds with MCL1 BIM primary; GST-MCL1 / FITC-Bim-BH3 fluorescence polarization; inhibition, % at 10.9 µM; hit rate 61% among 1,700; AID 2168;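 active = inhibition above the average of all tested compounds plus 3 SD, cut at about 40% in these data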;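 note: 0% = DMSO wells and 100% = unlabeled Bim-BH3 control peptide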
# Numbers without * were called inactive; x = no result given; + = active, no number.
SMILES,Mcl1 Noxa PPI,Mcl-1 Bim block,MCL1 BIM primary,Bcl-xL primary,Mcl1-Bid inh,GLD-1 TGE inh,Bcl-xL conf,MCL1 inh confirm
CC(=O)c1ccc(NC(=O)C(C)N2CCN(C/C=C/c3ccccc3)CC2)cc1 (centres undefined),10,x,-8,-1,-4,-5,x,x
COc1cccc2c1NC(C(=O)O)C1CC=CC21 (centres undefined),101*,6,96*,79*,75*,4,57*,90*
Brc1ccc(Nc2nc3ccccc3n3nnnc23)cc1,17,-6,17,12,-18,3,x,x
Cc1ccccc1NS(=O)(=O)c1cc(C(=O)N2CCCC2)ccc1Cl,x,x,-4,1,x,-2,x,x
O=C(NCc1ccco1)c1ccc(CS(=O)Cc2cccc(Cl)c2)o1 (centres undefined),x,x,-3,0,x,-6,x,x
Cc1cc[n+](-c2[nH]c(=O)sc2/C=N/NC([S-])=Nc2ccccc2)cc1C,18,0,163*,129*,-62,131*,104*,149*
COc1ccc(C2=Nn3c(nnc3-c3ccco3)SC2)cc1,8,8,6,13,-10,6,x,x
Cc1ccsc1C1C=C(c2cccc(Br)c2)Nc2ncnn21 (centres undefined),-15,0,118*,110*,-52,92*,71*,83*
Cn1c(SCC(=O)N2CCc3ccccc32)nnc1-c1ccc(S(=O)(=O)N2CCCC2)cc1,1,-2,2,4,-36,0,x,x
O=C1c2ccccc2-c2onc3ccc(NCCCn4ccnc4)c1c23,-281,63*,+,+,60*,198*,181*,200*
Cc1ccc(NC(=O)CCc2nnc3ccc(N4CCC5(CC4)OCCO5)nn23)cc1F,x,x,0,-2,x,4,x,x
O=S(=O)(Nc1ccncc1)c1ccccc1,1,-1,-1,-2,15,0,x,x
Cn1c(=O)c2[nH]c(-c3ccccc3)c(O)c2n(C)c1=O,27,-2,+,+,-70,+,142*,159*
COc1cccc2c(SCC(=O)N/N=C/c3ccc(O)c(O)c3)cc(C)nc12,64*,10,43*,2,-16,-6,36*,72*
C#CCN1C(=O)S/C(=C\c2ccc(-c3ccc(C(=O)O)cc3C)o2)C1=O,x,x,66*,15,x,-3,1,15
CCN=c1scc(C)n1/N=C/c1ccc(O)c(O)c1O,60*,7,52*,15,-28,5,33*,57*
CCc1nnc(SCC(=O)Nc2ccc(N3CCOCC3)cc2)n1C,x,x,-9,-2,x,2,x,x
NC1=NC2(CCCCC2)n2c(nc3ccccc32)N1,-8,-5,8,0,-9,10,x,x
COCCCn1c(=NC(=O)c2ccccc2)c(C#N)cc2c(=O)n3cccc(C)c3nc21,18,x,+,181*,-5,127*,76*,105*
O=C1/C(=C\c2cc([N+](=O)[O-])ccc2O)SC(=S)N1Cc1ccc(Cl)cc1,x,x,66*,76*,x,47*,88*,105*
COc1ccc(NS(=O)(=O)c2ccc(N3CCOCC3)c(N)c2)cc1,x,x,1,-1,x,-2,x,x
CC(OC(=O)c1cc(=O)[nH]c2ccccc12)C(=O)c1ccccc1 (centres undefined),10,1,143*,-2,11,1,3,-3
CN(c1ccccc1)S(=O)(=O)c1cccc(NC(=O)CSc2ncc(C(F)(F)F)cc2Cl)c1,-15,-1,6,5,1,3,x,x
O=C(N/C=C/c1ccco1)OCc1ccccc1,4,0,27,-7,-39,0,x,x
COc1cc(/C=N/Nc2ccc(S(N)(=O)=O)cc2[N+](=O)[O-])cc(OC)c1O,48,x,22,20,3,4,x,x
SMILES,Mcl1 Noxa PPI,Mcl-1 Bim block,MCL1 BIM primary,Bcl-xL primary,Mcl1-Bid inh,GLD-1 TGE inh,Bcl-xL conf,MCL1 inh confirm
CN(C)/C=C1\C=C2C(=O)c3ccccc3N2C1=O,-199,x,116*,109*,-48,91*,115*,121*
Clc1ccccc1-c1ccc(CN2CCN(c3ccccc3)CC2)o1,35,-3,133*,4,-6,3,13,10
CN1C=CC2=C(C#N)C(N)C(C#N)(C#N)[C@H](c3ccccc3)[C@H]2C1 (some centres undefined),-17,-5,92*,81*,-23,30,31*,31
O=C(O)CN1C(=O)/C(=C\c2cc([N+](=O)[O-])ccc2OCc2ccccc2Cl)SC1=S,x,x,51*,3,x,4,22,47*
CCCCOc1ccc(C2OC34CCCCC3C(C#N)(C#N)C2(C#N)C(=N)O4)cc1 (centres undefined),12,0,166*,137*,-35,92*,52*,68*
N#C/C(=C/c1ccco1)C(N)=S,-6,x,58*,35*,-12,17,17,25
COc1cc(/C=C/C(=O)NC(C)CCc2ccccc2)cc(OC)c1OC (centres undefined),8,0,4,-1,-16,-6,x,x
CN1CCc2c(sc(N)c2C(N)=O)C1,4,0,65*,60*,-69,7,22,7
CCC(Oc1ccccc1)C(=O)NCCCN1CCOCC1 (centres undefined),x,x,2,1,x,-2,x,x
CN(Cc1cccs1)C(=O)c1cccc(S(=O)(=O)N2CCCCCC2)c1,x,x,-4,-2,x,4,x,x
CN(C)c1ccc(/C=C/c2ccc3ccccc3[n+]2C)cc1,47,-7,-12,0,-57,0,x,x
Cc1ccc2[nH]c3c(c2c1)CN(C(=O)CN(C)CC1OCCO1)CC3,0,-8,61*,58*,-38,53*,9,11
CC1(C)Cc2c(c(-c3ccccc3)[nH]c(=O)c2C#N)CS1,9,0,10,5,-12,-4,x,x
CS(=O)(=O)c1ccc(Cl)c(NC(=O)CSc2n[nH]c(N)n2)c1,x,x,0,4,x,6,x,x
O=C(COC(=O)/C=C/c1ccc(Br)o1)Nc1ccc2[nH]c(=O)[nH]c2c1,x,x,68*,14,x,8,8,63*
CCc1nnc(NC(=O)CSc2sc3c(O)cc(=O)[nH]c3c2C#N)s1,x,x,48*,26,x,-3,32*,58*
COc1ccc(Cl)cc1C(=O)NNC(=O)CSc1nnc2ccccn12,4,0,40*,5,-22,-8,1,20
